Source: PubChem (National Center for Advancing Translational Sciences (NCATS))
D1 PAM – enhances dopamine response at the human D1 receptor. P21728. potentiation, % at 10 µM. actives 0.036% (n = 360,000). HEK293 TREx D1 cells, calcium flux, dopamine EC20 potentiation; in the data active = potentiation above about 30%; note: 0% is about no effect
Target sequence (P21728 whole entry, looked up): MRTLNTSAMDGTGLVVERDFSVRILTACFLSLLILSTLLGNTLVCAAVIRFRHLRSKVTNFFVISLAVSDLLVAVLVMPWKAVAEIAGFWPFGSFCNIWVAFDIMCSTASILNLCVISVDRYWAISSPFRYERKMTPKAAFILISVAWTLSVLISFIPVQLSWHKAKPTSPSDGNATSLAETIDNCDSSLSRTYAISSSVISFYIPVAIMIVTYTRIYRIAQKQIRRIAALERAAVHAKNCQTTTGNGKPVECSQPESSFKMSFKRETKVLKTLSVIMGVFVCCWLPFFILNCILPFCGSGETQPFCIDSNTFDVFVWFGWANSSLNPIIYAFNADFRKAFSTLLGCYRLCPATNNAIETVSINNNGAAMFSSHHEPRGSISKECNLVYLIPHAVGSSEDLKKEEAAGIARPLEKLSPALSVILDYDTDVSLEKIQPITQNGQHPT
D3 ag – agonists of human D3 dopamine receptor. AID 652048. P35462. actives 0.58% (n = 410,000). D3R DiscoveRx beta-arrestin cells, luminescence, 90 min. max activation, %; in the data active = max activation above about 30%; note: 0% is about no effect
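Agonist-mode cell screen: cells plated at 1500/well and incubated overnight at 37 °C, then exposed to library compounds for 90 min at 37 °C. Detection reagent was added for 30–60 min at room temperature, and luminescence was read.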
D1 agonist – human D1 receptor agonism; P21728; HEK293 T-REx D1 cells, calcium flux, agonist mode; activation, % at 2 µM; actives 1% (n = 360,000); AID 504660; in the data active = activation above about 30%; note: 0% is about no effect
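Tetracycline-induced HEK293 TREx D1 cells, force-coupled to calcium signalling, were dye-loaded with a no-wash calcium kit. Compound was pin-added after a 10 s baseline. Fluorescence was read kinetically at 1 cycle/s for 180 s, with calcium rises flagged as agonism.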
D1 antag – human D1 dopamine receptor antagonism | P21728 | HEK293 TREx D1 cells, calcium flux, dopamine EC80; stronger effect = lower value | activity change, negative = inhibition, % at 10 µM | actives 3.2% (n = 360,000) | AID 504652; in the data active = activity change below about -30%; note: % is set by controls: 0 for no effect and ±100 for the full control effect
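Antagonism measured as reduced calcium response to an EC80 dopamine addition following 180 s compound pre-read; cells were inducible HEK293 Trex D1 plated overnight at 30 C, read kinetically at 1 cycle/sec.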
DRD3 antagonist – D3 dopamine receptor (human) antagonism. P35462. D3R cells, DiscoveRx beta-arrestin luminescence, antagonist mode; stronger effect = lower value. max response, negative = inhibition, %. actives 2.5% (n = 360,000); in the data active = max response below about -50%; note: % is set by controls: 0 for no effect and ±100 for the full control effect
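Cells expressing the human receptor were seeded at 1500 cells/well, incubated overnight at 37 degrees C in 5% CO2, then exposed to library compounds with dopamine controls for 90 minutes at 37 degrees C before luminescent detection.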
Numbers without * were called inactive. Compounds with a hit are over-represented: about 6% of the library has one in this group of screens.

CC(CN1CCCCC1)OC(=O)c1ccc(Cl)cc1Cl (centres undefined) was read as D1 PAM 1, D3 ag -16, D1 agonist -1, D1 antag 6 and DRD3 antagonist inconclusive.
For O=C(OCc1nnc(-c2ccccc2)o1)c1cc(S(=O)(=O)N2CCOCC2)c(Cl)cc1Cl the results were D1 PAM -4, D3 ag 1, D1 agonist 3, D1 antag -34* and DRD3 antagonist -55*.
CCOC(=O)C1CCN(C(=O)CN2c3ccc(CC)cc3-c3ccccc3S2(=O)=O)CC1 was read as D1 PAM -1, D3 ag -11, D1 agonist 6 and D1 antag -33*.
`CC(C)(C)c1ccc(C(=O)NCc2cccnc2)cc1` gave D1 PAM -6, D3 ag -1, D1 agonist 3, D1 antag -11 and DRD3 antagonist -10.
For COc1ccc(-c2cc(=O)c3c(OC)c(OC)c(OC)c(OC)c3o2)cc1OC the results were D1 PAM -3, D3 ag 40*, D1 agonist 1, D1 antag 3 and DRD3 antagonist 41.
COc1ccccc1C1=CC(=O)C[C@H](c2ccc(Cl)cc2)C1 was read as D1 PAM -5, D3 ag -6, D1 agonist 12, D1 antag -36* and DRD3 antagonist -17.
Screening O=C(NCc1ccccc1F)C1CCCN1S(=O)(=O)c1ccc(Cl)cc1 (centres undefined) returned D1 PAM -4, D3 ag -11, D1 agonist 4, D1 antag 23 and DRD3 antagonist -10.
For COc1ccc(C(CNC(=O)Cc2c(F)cccc2Cl)N2CCCCC2)cc1 (centres undefined) the results were D1 PAM -8, D3 ag -15, D1 agonist 3, D1 antag 6 and DRD3 antagonist -111*.
Screening O=C(Nc1nnc(-c2cccs2)o1)c1cccc(Oc2ccccc2)c1 returned D1 PAM -6, D3 ag 1, D1 agonist 85*, D1 antag -16 and DRD3 antagonist -19.
For Cc1ccc(Cl)cc1N1CCN(C(=O)c2ccc(CS(=O)c3ccccc3)o2)CC1 (centres undefined) the results were D1 PAM -7, D3 ag -6, D1 agonist 5 and D1 antag -5.
`O=C(Nc1cccc([N+](=O)[O-])c1)Nc1ccc2c(c1)CCC2` gave D1 PAM -4, D3 ag -6, D1 agonist 21, D1 antag -64* and DRD3 antagonist 0.
For Cn1cc(C(=O)[C@@H]2CCc3nc[nH]c3C2)c2ccccc21 the results were D3 ag -11.
COc1ccc(NC(=O)C/C(C)=N/NC(=O)C(=O)Nc2cccc(Cl)c2C)c(OC)c1 was read as D1 PAM -7, D3 ag 6, D1 agonist -3, D1 antag 4 and DRD3 antagonist -16.
COc1ccccc1CNS(=O)(=O)CCNC(=O)c1ccccc1 was read as D1 PAM -4, D3 ag -12, D1 agonist 8, D1 antag -30* and DRD3 antagonist -12.
Screening Cc1nc(NC(=O)c2ccc(Br)s2)sc1C(=O)N(C)C returned D1 PAM -2, D3 ag 3, D1 agonist 0, D1 antag 5 and DRD3 antagonist -69*.
`CCn1c(C)c(C)c2cc(C(=O)NCCN3CCCCCC3)ccc21` gave D1 PAM -6, D3 ag -18, D1 agonist 11, D1 antag 5 and DRD3 antagonist -81*.
For CN1CCC(OC(=O)C(Oc2ccc(Cl)cc2)Oc2ccc(Cl)cc2)CC1 the results were D3 ag -16.
`N#Cc1c(N)n(C2OC(CO)C(O)C2O)c2ncnc(N)c12` (centres undefined) gave D3 ag -6 and DRD3 antagonist inconclusive.
For CC1CCN(S(=O)(=O)c2ccc3c(c2)CC(C)N3C(=O)C2CCC2)CC1 (centres undefined) the results were D1 PAM -13, D3 ag -3, D1 agonist 12, D1 antag -34* and DRD3 antagonist -6.
For COc1ccccc1N1CCN(Cc2cc(=O)c(OCC(=O)NC(C)C)co2)CC1 the results were D1 PAM 1, D3 ag -3, D1 agonist 3, D1 antag 6 and DRD3 antagonist 5.
Screening Cc1ccc(N(C(=O)c2csnn2)C(C(=O)NC2CCCCC2)c2ccccn2)cc1C (centres undefined) returned D1 PAM -6, D3 ag 3, D1 agonist 1, D1 antag -16 and DRD3 antagonist 1.
For CCCNC(=O)C1(C)CCCN(C(=O)COc2ccc(Cl)cc2Cl)C1 (centres undefined) the results were D3 ag -5 and DRD3 antagonist -3.
CCc1ccc(NC(=O)CC2C(=O)N(c3ccc(F)cc3)C(=O)N2Cc2ccc(F)cc2)cc1 (centres undefined) was read as D1 PAM -4, D3 ag 6, D1 agonist 1 and D1 antag -31*.
CSCCC(NS(=O)(=O)c1ccc2c(c1)oc(=O)n2C)C(=O)Nc1ccc(Cl)cc1 (centres undefined) was read as D1 PAM -2, D3 ag -5, D1 agonist -2 and D1 antag -8.
COc1ccccc1C(=O)NC(=S)Nc1ccc(Cc2ccncc2)cc1 was read as D1 PAM 39*, D3 ag 1, D1 agonist 19, D1 antag 48 and DRD3 antagonist 36.
Screening COc1cccc2c1C(=O)c1c(O)c3c(c(O)c1C2=O)C[C@](O)(C(C)=O)C[C@H]3O[C@@H]1C[C@@H](N)[C@@H](O)[C@@H](C)O1 returned D1 PAM -4, D3 ag -38, D1 agonist 3, D1 antag -35* and DRD3 antagonist 0.
For COc1ccc(C)cc1NC(=O)c1nnn(Cc2cccc(C(F)(F)F)c2)c1N the results were D1 PAM 2, D3 ag -6, D1 agonist 11, D1 antag 3 and DRD3 antagonist -27.
For COc1cccc(C(=O)N2CCN(C(=O)C3COc4ccccc4O3)CC2)c1 (centres undefined) the results were D1 PAM -2, D3 ag 8, D1 agonist 3, D1 antag -32* and DRD3 antagonist 13.
CC(=O)Nc1ccc(S(=O)(=O)N2CCN(Cc3cccs3)CC2)cc1 was read as D1 PAM -5, D3 ag 2, D1 agonist 9, D1 antag -39* and DRD3 antagonist 11.
For CNC(=O)CSc1nnc(NC(=O)C2CC(=O)N(c3ccccc3OC)C2)s1 (centres undefined) the results were D1 PAM -16, D3 ag 1, D1 agonist 1, D1 antag -1 and DRD3 antagonist 1.
`O=C(Nc1cccc(-c2ccc(N3CCOCC3)nn2)c1)c1ccccc1` gave D1 PAM 0, D3 ag 7, D1 agonist 0, D1 antag 15 and DRD3 antagonist 12.
